Records with an inconclusive call do not appear. Calls of active or inactive are those of the source. The call rests on the fitted dose curve; in most records, active means well fitted inhibition curve with a large enough effect; inconclusive means small, poorly fitted or top-dose-only effect; inactive means no such curve, though single readings can be large or run the other way.
Experiment: Acumen qHTS Assay for Inhibitors of the mTORC1 Signaling Pathway in MEF (Tsc2-/-, p53-/-) Cells: Hit Validation;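 further: phospho-rpS6 Ser235/236 immunofluorescence normalized to propidium iodide cell count; nearly all actives have a fitted effect of over 65% in size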;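 on activity change, negative = inhibition: cells exposed to compound for 24 hours; plate controls were DMSO for no effect and 7.5 nM rapamycin control for full effect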
Details: Acumen imaging; activity change, negative = inhibition: at 37.3 µM (top of the series)
Potency means the concentration at half of the fitted maximal effect.

Compound | Potency | activity change, negative = inhibition
COc1ccc(CCN2CCC(CNC(=O)c3cnn(-c4cccc(Cl)c4)c3C3CCN(C(=O)OC(C)(C)C)CC3)CC2)cc1 | 6.56 µM (active) | 
Cc1ccc(C(=O)c2cn(CC(=O)NCc3ccccc3Cl)c3nc(C)ccc3c2=O)cc1 |  | -14.2%
Cc1ccc(-c2nnn(CC(=O)N(CC(=O)NCCC(C)C)c3ccc(F)cc3)n2)cc1 |  | 20.3%
O=C(NCc1ccc(F)cc1)c1ccc2c(Cl)c3c(nc2c1)CCCC3 |  | 26.5%
Cc1ccccc1CS(=O)(=O)c1ncc(Cl)c(C(=O)Nc2nnc(C(C)C)s2)n1 |  | -92.9%
COc1ccc(C(=O)c2sc(Nc3ccccc3)nc2N)cc1 |  | -4.73%
CCCCOc1ccc(Cn2c(=O)sc3ccccc32)cc1 |  | -17%
CCc1ccc(NC(=O)C2CCCN(S(=O)(=O)c3cccc4cccnc34)C2)cc1 (stereo unspecified) |  | -7.11%
COc1ccc(OC)c(C(=O)CC2(O)C(=O)N(Cc3ccccc3C)c3ccccc32)c1 (stereo unspecified) | 2.61 µM (active) | 
O=C(Nc1ccccc1F)c1nc(S(=O)(=O)Cc2ccccc2F)ncc1Cl | 2.93 µM (active) | 
Cc1ccc(NC(=O)CCS(=O)(=O)c2ccc3nc(C)sc3c2)cc1 |  | -65.5%
Cc1cc(C)cc(NC(=O)c2cnn(-c3ccc(C)c(C)c3)c2C2CCNCC2)c1 |  | -31.5%
COc1cc(Br)ccc1C1C(C(=O)Nc2ccc(C)cc2C)=C(C)Nc2nnnn21 (stereo unspecified) |  | -23.7%
Cc1ccc(C)c(N2CCN(CCCNC(=O)c3nnc(Cc4ccc(F)cc4Cl)o3)CC2)c1 | 10.4 µM (active) | 
Cc1ccc2oc(-c3ccc(Cl)cc3)c(O)c(=O)c2c1 |  | -44.5%
CCSc1oc(-c2ccc(F)cc2)nc1S(=O)(=O)c1ccc(C)cc1 |  | -25.8%

From PubChem BioAssay AID651784 (National Center for Advancing Translational Sciences (NCATS), 2012)
